The results in this text go back to PubChem BioAssay AID504558 (Broad Institute, 2011).

Structures are written as SMILES. About 2,400 (0.69%) of roughly 350,000 compounds were called active. No stated cut-off is given here; in the data, active means inhibition above about 41%; inconclusive means no clear call, values can overlap the other calls; inactive means below that. Only a selection was taken, and actives are over-represented in it overall.

One may read the inhibition as the relative decrease from the control value, in per cent.

This assay can be described thus: blockers of LMP1-induced NF-kB reporter signal – cell-based, luminescence, single point, primary screen (AID 504558).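 Further: 0% = neutral control wells and 100% = reference inhibitor control.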 The settings on record: LMP1-induced NF-kappaB luciferase reporter cells, at 12.5 µM, stronger effect = higher value. (In general: Reporter assays use an easily measured gene product as a stand-in for the process of interest.)
For `COc1cccc(-c2nc3ccc(N4CCN(C)CC4)cc3[nH]2)c1`, the inhibition is 55.9% (active).

Turning to `Clc1cccc(Cl)c1Cl`, the inhibition is -0.913% (inactive).

Turning to `CCC/C(=N\O)c1c[nH]c2ccccc12`, the inhibition is -1.7% (inactive).

`CC(=O)OC1C2(CC3N4C(=O)C5(CO)SSC4(CC31O)C(=O)N5C)OC(C)C(C)(C)C2=O` (stereo not given): the inhibition is 86.8% (active).

As to `CCOC(=O)CC(SP1(=S)OCC2(CCCCO2)C(C2CCCCO2)O1)C(=O)OCC` (stereo not given), the inhibition was -9.32% (inactive).

In the case of `CCC(=O)OC(Cc1ccccc1)(c1ccccc1)C(C)CN(C)C` (stereo not given), the inhibition is 0.604% (inactive).

For the compound `CN(C)CCN(CC1CCCN(Cc2ccccc2F)C1)C(=O)Cc1ccc(F)c(F)c1` (stereo not given), the inhibition is -8.27% (inactive).

`CN(C)C(=O)Oc1ccc(NC(=O)N2CCOCC2)cc1`: the inhibition was 3.17% (inactive).

In the case of `COc1ccc2c(c1)[C@]13CCCCC1C(C2)N(C)CC3` (stereo not given in full), the inhibition was -1.94% (inactive).

Turning to `O=C1C2(Cl)C3(Cl)C4(Cl)C(Cl)(Cl)C5(Cl)C3(Cl)C1(Cl)C5(Cl)C24Cl` (stereo not given), the inhibition was 6.24% (inactive).

Turning to `CCN1C(=O)C(=Cc2c(C)n(CC(=O)NCC3CCCO3)c3ccccc23)C(=O)N(CC)C1=S` (stereo not given), the inhibition is 0.11% (inactive).

Consider `CN1CCN(c2cc(N3CCNCC3)ccc2[N+](=O)[O-])CC1`, for which the inhibition was -3.51% (inactive).

`CC=C(C)C(=O)OC1CCN2CC=C(COC(=O)C(O)(C(C)OC)C(C)(C)O)C12` (stereo not given): the inhibition was -5.68% (inactive).

For the compound `O=C(NCC1=C(c2ccc3ccccc3c2)C[C@@H]2CC[C@H]1N2Cc1ccco1)c1cccs1`, the inhibition was 1.8% (inactive).

On to `NCCc1c[nH]c2ccc(O)cc12`, for which the inhibition is 0.174% (inactive).

As to `O=C(c1ccccc1)C(O)(CN1CCCCC1)c1ccccc1` (stereo not given), the inhibition is 10.5% (inactive).

For `Cc1ccc(-c2nn(CCC#N)cc2C(=O)O)cc1C`, the inhibition is -6.4% (inactive).

For the compound `CCC(C)(O)C(=O)OC1C(=O)OC2CC3C(C)=CC(=O)C(O)C3(C)C3C4(O)OCC23C1C(C)C4O` (stereo not given), the inhibition is 93.7% (active).

On to `CCCC[N+]1(C)C2CC(OC(=O)C(CO)c3ccccc3)CC1C1OC12` (stereo not given), for which the inhibition was -0.864% (inactive).

`CCOc1ccc(-c2cc(C)[n+](CCN(CC)CC)c(-c3ccc(OCC)cc3)c2)cc1`: the inhibition is 34.1% (inactive).

As to `CC(C)c1c(CN(C)C(C)Cc2ccccc2)n(C)n(-c2ccccc2)c1=O` (stereo not given), the inhibition is 46.3% (active).

Regarding `CN1CCN(Cc2ccc(OC(F)(F)F)cc2)CC1`, the inhibition is -6.99% (inactive).

For the compound `C[C@]12CC[C@H](O)C[C@H]1CC[C@@H]1C2CC[C@]2(C)[C@@H](C3=CC(=O)OC3)[C@@H](O)C[C@]12O` (stereo not given in full), the inhibition was 37% (inactive).

For `COC1C(O)C(C)OC(OC2CCC3(C=O)C(CCC4C3CCC3(C)C(C5=CC(=O)OC5)CCC43O)C2)C1O` (stereo not given), the inhibition is 89.7% (active).

For `c1cc2c(cc1[C@H]1OC[C@H]3[C@@H]1CO[C@@H]3c1ccc3c(c1)OCO3)OCO2`, the inhibition is -19.4% (inactive).
